Test results as given in PubChem BioAssay (Tox21).
Inconclusive results are not listed. Entries that show only a call come without a potency. Where a structure was tested more than once in an assay, its records may differ in their call. Calls of active or inactive are those of the source. Calls come from the whole dose curve.

What follows are molecules tested against Acetylcholinesterase (Homo sapiens) (UniProt P22303) (assay: Acetylcholinesterase (AChE) small molecule antagonists: fluorescence cell-based qHTS assay (AID 1347398; note: nearly all actives have a fitted effect of over 50% in size; note: potency is the fitted concentration of half-maximal effect)). Settings: SH-SY5Y cells; Potency: AChE activity; outcome: AChE activity; series mostly up to 115 µM.
Sequence of Acetylcholinesterase (Homo sapiens) (P22303 whole entry, looked up): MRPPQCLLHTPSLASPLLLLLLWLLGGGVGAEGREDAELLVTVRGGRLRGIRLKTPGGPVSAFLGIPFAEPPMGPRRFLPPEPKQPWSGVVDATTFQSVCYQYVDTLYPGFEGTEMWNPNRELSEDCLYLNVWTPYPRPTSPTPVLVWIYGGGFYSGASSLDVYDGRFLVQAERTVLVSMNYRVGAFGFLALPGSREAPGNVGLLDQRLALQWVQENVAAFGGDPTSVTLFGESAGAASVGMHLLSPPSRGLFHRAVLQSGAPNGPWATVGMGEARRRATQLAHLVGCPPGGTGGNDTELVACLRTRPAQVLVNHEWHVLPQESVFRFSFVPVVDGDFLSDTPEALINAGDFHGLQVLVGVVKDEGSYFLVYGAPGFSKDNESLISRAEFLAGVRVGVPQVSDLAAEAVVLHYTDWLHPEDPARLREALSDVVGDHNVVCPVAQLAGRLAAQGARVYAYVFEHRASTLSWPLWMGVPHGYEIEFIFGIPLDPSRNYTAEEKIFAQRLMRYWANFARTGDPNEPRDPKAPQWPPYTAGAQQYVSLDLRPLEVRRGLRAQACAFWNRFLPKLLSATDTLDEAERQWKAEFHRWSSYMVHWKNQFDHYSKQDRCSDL
How it was run: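 Human SH-SY5Y cells were plated overnight at 37 C, exposed to compound for 30 min at 37 C, 5% CO2, then given acetylthiocholine plus Thiolite Green for 40 min at room temperature; thiocholine fluorescence (Ex/Em 490/520 nm) reports endogenous AChE activity.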

Q: For `CC1(C)[C@@H]2CC[C@@]1(C)[C@H](O)C2`, which Potency is on record?
A: inactive

Q: For `CC1=CCC(=O)O1`, which Potency is on record?
A: inactive

Q: `CCC1(C)CC(=O)NC1=O` (stereo not given) was tested. Which Potency did it give?
A: inactive

Q: `COc1cc(NC(=O)CC(C)=O)c(OC)cc1Cl` was tested. Which Potency did it give?
A: inactive

Q: `CN1CCN(C2=Nc3cc(F)ccc3Cc3ccccc32)CC1` was tested. Which Potency did it give?
A: inactive

Q: Which Potency does the source give for `O=[N+]([O-])c1cccc(S(=O)(=O)O)c1` here?
A: inactive

Q: `C1CCCNCC1` was tested. Which Potency did it give?
A: inactive

Q: How did the Potency turn out when `CC1=NN(c2ccccc2)C(=O)C1` was run?
A: 5.06 µM (active) and inactive

Q: `O=C(O)c1cc2ccccc2nc1C(=O)O` was tested. Which Potency did it give?
A: inactive

Q: Which Potency does the source give for `C=C(C)C(=O)OCCN(CC)CC` here?
A: inactive

Q: With `C=CCc1cc(OC)c(O)c(C(=O)NCCO)c1` as the molecule, how does the Potency read?
A: inactive

Q: `CCOC(=O)/C=C\C(=O)OCC` was tested. Which Potency did it give?
A: inactive

Q: `CCCCCC1CCCC(=O)O1` (stereo not given) was tested. Which Potency did it give?
A: inactive

Q: For `C/C=C(\C)C(=O)OC/C=C(\C)CCC=C(C)C`, which Potency is on record?
A: inactive

Q: How did the Potency turn out when `O=C(N/N=C/c1ccc([N+](=O)[O-])o1)c1ccc(O)cc1` was run?
A: inactive

Q: For `O=C(O)c1cn(C2CC2)c2cc(Cl)c(F)cc2c1=O`, which Potency is on record?
A: inactive

Q: `C1CCN(CN2CCCCC2)CC1` was tested. Which Potency did it give?
A: inactive

Q: With `CCn1c2ccccc2c2ccccc21` as the molecule, how does the Potency read?
A: inactive

Q: For `CCCCc1ccc(Cl)cc1`, which Potency is on record?
A: inactive

Q: For `C=C(C)C(=O)OCCOP(=O)(O)O`, which Potency is on record?
A: inactive

Q: For `O=C(CC(C(=O)OC1CCCCC1)S(=O)(=O)O)OC1CCCCC1` (stereo not given), which Potency is on record?
A: inactive

Q: For `CC(=O)OC(C(=O)c1ccccc1)c1ccccc1` (stereo not given), which Potency is on record?
A: inactive

Q: With `COc1ccc(C(=O)/C(Br)=C\C(=O)O)cc1` as the molecule, how does the Potency read?
A: inactive

Q: How did the Potency turn out when `C=C(C)C(=O)OCC(C)O` (stereo not given) was run?
A: inactive

Q: `CCCCOC(=O)CCCCCCCCC(=O)OCCCC` was tested. Which Potency did it give?
A: inactive

Q: With `CCCC(CC)c1ccccc1` (stereo not given) as the molecule, how does the Potency read?
A: inactive

Q: How did the Potency turn out when `C=C(C)C(=O)OCCCCCC` was run?
A: inactive

Q: With `CN(C)c1ccc(N=NS(=O)(=O)O)cc1` as the molecule, how does the Potency read?
A: inactive

Q: Which Potency does the source give for `Cc1cc(C(=O)O)ccc1[N+](=O)[O-]` here?
A: inactive

Q: With `NS(=O)(=O)c1cc(-c2nn[nH]n2)c(NCc2cccs2)cc1Cl` as the molecule, how does the Potency read?
A: inactive

Q: How did the Potency turn out when `O=CCc1ccccc1` was run?
A: inactive

Q: How did the Potency turn out when `COCCCN` was run?
A: inactive

Q: Which Potency does the source give for `CCCc1nc(C)c2c(=O)[nH]c(-c3cc(S(=O)(=O)N4CCN(CC)CC4)ccc3OCC)nn12` here?
A: inactive

Q: `O=Cc1ccccc1Cl` was tested. Which Potency did it give?
A: inactive

Q: `Nc1ncn([C@@H]2O[C@H](CO)[C@@H](O)[C@H]2O)c(=O)n1` was tested. Which Potency did it give?
A: inactive

Q: How did the Potency turn out when `CCCCCCCCOc1ccccc1C(=O)Nc1ccc(C(=O)OCC[N+](C)(CC)CC)cc1` was run?
A: 12.3 µM (active)

Q: `Clc1cccc(Cl)n1` was tested. Which Potency did it give?
A: inactive

Q: With `O=c1cccc[nH]1` as the molecule, how does the Potency read?
A: inactive

Q: For `O=C(O)c1ccc(OCCCOc2ccc(C(=O)O)cc2)cc1`, which Potency is on record?
A: inactive

Q: `Oc1ccc2c(c1)CCC2` was tested. Which Potency did it give?
A: inactive

These molecules were tested against Acetylcholinesterase (Homo sapiens) (UniProt P22303) (assay: Acetylcholinesterase (AChE) small molecule antagonists: enzyme-based qHTS assay with human liver microsomes (AID 1347399; note: nearly all actives have a fitted effect of over 60% in size)). Settings: Potency: qHTS inhibition; outcome: qHTS inhibition; series mostly up to 115 µM.
How it was run: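 Recombinant human AChE (50 mU/mL in the enzyme mix) and human liver microsomes (0.25 mg/mL final) were preincubated with compound and NADPH (0.25 mg/mL final) for 30 min at 37 C. Acetylthiocholine/DTNB was then added; thiocholine was read colorimetrically after 10 min at room temperature.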

Q: For `CC1(C)[C@@H]2CC[C@@]1(C)[C@H](O)C2`, which Potency is on record?
A: inactive

Q: Which Potency does the source give for `CC1=CCC(=O)O1` here?
A: inactive

Q: For `CCC1(C)CC(=O)NC1=O` (stereo not given), which Potency is on record?
A: inactive

Q: How did the Potency turn out when `COc1cc(NC(=O)CC(C)=O)c(OC)cc1Cl` was run?
A: inactive

Q: For `CN1CCN(C2=Nc3cc(F)ccc3Cc3ccccc32)CC1`, which Potency is on record?
A: inactive

Q: For `O=[N+]([O-])c1cccc(S(=O)(=O)O)c1`, which Potency is on record?
A: inactive

Q: With `C1CCCNCC1` as the molecule, how does the Potency read?
A: inactive

Q: `CC1=NN(c2ccccc2)C(=O)C1` was tested. Which Potency did it give?
A: inactive

Q: Which Potency does the source give for `O=C(O)c1cc2ccccc2nc1C(=O)O` here?
A: inactive

Q: For `C=C(C)C(=O)OCCN(CC)CC`, which Potency is on record?
A: inactive

Q: How did the Potency turn out when `C=CCc1cc(OC)c(O)c(C(=O)NCCO)c1` was run?
A: inactive

Q: How did the Potency turn out when `CCOC(=O)/C=C\C(=O)OCC` was run?
A: inactive

Q: `CCCCCC1CCCC(=O)O1` (stereo not given) was tested. Which Potency did it give?
A: inactive

Q: How did the Potency turn out when `C/C=C(\C)C(=O)OC/C=C(\C)CCC=C(C)C` was run?
A: inactive

Q: `O=C(N/N=C/c1ccc([N+](=O)[O-])o1)c1ccc(O)cc1` was tested. Which Potency did it give?
A: inactive

Q: How did the Potency turn out when `O=C(O)c1cn(C2CC2)c2cc(Cl)c(F)cc2c1=O` was run?
A: inactive

Q: Which Potency does the source give for `C1CCN(CN2CCCCC2)CC1` here?
A: inactive

Q: With `CCn1c2ccccc2c2ccccc21` as the molecule, how does the Potency read?
A: inactive

Q: How did the Potency turn out when `CCCCc1ccc(Cl)cc1` was run?
A: inactive

Q: Which Potency does the source give for `C=C(C)C(=O)OCCOP(=O)(O)O` here?
A: inactive

Q: `O=C(CC(C(=O)OC1CCCCC1)S(=O)(=O)O)OC1CCCCC1` (stereo not given) was tested. Which Potency did it give?
A: inactive

Q: `CC(=O)OC(C(=O)c1ccccc1)c1ccccc1` (stereo not given) was tested. Which Potency did it give?
A: inactive

Q: With `COc1ccc(C(=O)/C(Br)=C\C(=O)O)cc1` as the molecule, how does the Potency read?
A: inactive

Q: For `C=C(C)C(=O)OCC(C)O` (stereo not given), which Potency is on record?
A: inactive

Q: How did the Potency turn out when `CCCCOC(=O)CCCCCCCCC(=O)OCCCC` was run?
A: inactive

Q: For `CCCC(CC)c1ccccc1` (stereo not given), which Potency is on record?
A: inactive

Q: `C=C(C)C(=O)OCCCCCC` was tested. Which Potency did it give?
A: inactive

Q: For `CN(C)c1ccc(N=NS(=O)(=O)O)cc1`, which Potency is on record?
A: inactive

Q: How did the Potency turn out when `Cc1cc(C(=O)O)ccc1[N+](=O)[O-]` was run?
A: inactive

Q: `NS(=O)(=O)c1cc(-c2nn[nH]n2)c(NCc2cccs2)cc1Cl` was tested. Which Potency did it give?
A: inactive

Q: Which Potency does the source give for `O=CCc1ccccc1` here?
A: inactive

Q: With `COCCCN` as the molecule, how does the Potency read?
A: inactive

Q: Which Potency does the source give for `CCCc1nc(C)c2c(=O)[nH]c(-c3cc(S(=O)(=O)N4CCN(CC)CC4)ccc3OCC)nn12` here?
A: inactive

Q: Which Potency does the source give for `O=Cc1ccccc1Cl` here?
A: inactive

Q: `Nc1ncn([C@@H]2O[C@H](CO)[C@@H](O)[C@H]2O)c(=O)n1` was tested. Which Potency did it give?
A: inactive

Q: How did the Potency turn out when `CCCCCCCCOc1ccccc1C(=O)Nc1ccc(C(=O)OCC[N+](C)(CC)CC)cc1` was run?
A: inactive

Q: With `Clc1cccc(Cl)n1` as the molecule, how does the Potency read?
A: inactive

Q: With `O=c1cccc[nH]1` as the molecule, how does the Potency read?
A: inactive

Q: Which Potency does the source give for `O=C(O)c1ccc(OCCCOc2ccc(C(=O)O)cc2)cc1` here?
A: inactive

Q: `Oc1ccc2c(c1)CCC2` was tested. Which Potency did it give?
A: inactive
